Bioassay records: PubChem, several laboratories
GDH-TPI inh: GDH-TPI coupling enzyme inhibitors, primary screen, artefact control for M. tuberculosis FBA inhibitor project, biochemical, absorbance, full deck; GDH-TPI coupled enzyme counterscreen, NADH absorbance; inhibition, % at 4.8 µM; hit rate 1.2% among 360,000; in the data active = inhibition above about 30%;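 note: 0% = DMSO wells and 100% = wells lacking the enzyme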
BoNT-A LC inh2: BoNT/A light chain protease inhibitors, primary screen, biochemical, flow cytometry, MLPCN library. multiplex microsphere protease substrate cleavage. inhibition, % at 10 µM. hit rate 0.17% among 360,000. AID 588499, 2011; note: plate controls were buffer without enzyme for full effect and enzyme alone for no effect
Anthrax LF prot: Bacillus anthracis LF protease inhibitors, primary screen, biochemical, multiplex microsphere, MLPCN library | Lethal factor (Bacillus anthracis), P15917 | multiplex microsphere protease cleavage assay | inhibition, % at 10 µM | hit rate 0.12% among 360,000; note: plate controls were buffer without enzyme for full effect and enzyme alone for no effect
Bead autofluor: compound fluorescence in toxin protease inhibitor counterscreen. hit rate 3.1% among 360,000. compound autofluorescence counterscreen, microsphere flow cytometry; active compounds read high. fluorescence intensity (concentration not given with the values); in the data active = fluorescence intensity above about 16000; inconclusive = no clear call, values can overlap the other calls
BoNT-F LC inh: BoNT/F light chain protease inhibitors, primary screen, biochemical, flow cytometry, MLPCN library; Botulinum neurotoxin type F light chain protease (Clostridium botulinum); Multiplex microsphere protease cleavage assay; inhibition, % at 10 µM; hit rate 0.22% among 360,000; in the data active = inhibition above about 35%, passing the limit was not always enough; inconclusive = no clear call, values can overlap the other calls; note: plate controls were buffer without enzyme for full effect and enzyme alone for no effect
FBA Mtb inh: Mtb FBA enzyme inhibitors, primary screen, biochemical, fluorescence, strain H37Rv | Fructose-bisphosphate aldolase (Mycobacterium tuberculosis (strain ATCC 25618 / H37Rv)), … | purified M. tuberculosis FBA, fluorescence read-out | inhibition, % at 1 µM | hit rate 2.3% among 360,000 | AID 588726, 2011; in the data active = inhibition above about 27%;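 note: 0% = vehicle and 100% = reference inhibitor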
Target sequence (P9WQA3 whole entry, looked up): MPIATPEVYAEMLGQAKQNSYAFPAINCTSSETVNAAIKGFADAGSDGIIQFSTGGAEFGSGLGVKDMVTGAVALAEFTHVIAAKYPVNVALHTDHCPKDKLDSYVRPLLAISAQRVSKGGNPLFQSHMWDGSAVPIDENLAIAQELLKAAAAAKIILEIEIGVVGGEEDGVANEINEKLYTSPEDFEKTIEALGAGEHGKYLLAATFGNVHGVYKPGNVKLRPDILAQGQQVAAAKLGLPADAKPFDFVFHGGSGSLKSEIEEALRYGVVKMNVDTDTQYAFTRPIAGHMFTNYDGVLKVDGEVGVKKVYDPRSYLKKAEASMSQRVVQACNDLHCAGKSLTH
Numbers without * were called inactive; ? = inconclusive; . = no result given; + = active, no number; ! = a repeat was not active. A selection: hits, their analogues and other compounds. The true share with any hit is near 6.7%. Cut-off read from the data, not from the text of the source, unless noted: active = inhibition above about 30%; inconclusive = no clear call, values can overlap the other calls; inactive = below that.

SMILES | GDH-TPI inh | BoNT-A LC inh2 | Anthrax LF prot | Bead autofluor | BoNT-F LC inh | FBA Mtb inh
COc1cc2c(cc1OC)-c1cc(Nc3ccc(N(C)C)cc3)nc(=O)n1CC2 | 18 | ? | -25 | 4438 | ? | 5
CCCOc1ccc(N2C(=O)CC(N(C(=O)c3ccco3)c3ccc(OCCC)cc3)C2=O)cc1 (stereo not drawn) | 6 | ? | -2 | 16880* | -5 | 0
Cc1cc2n(c(=O)c1C#N)CCCN2c1ccccc1 | 58* | 0 | 0 | 16496* | -3 | 4
CCN(CC)c1ccc(/C=C/C(=O)C2C(=O)C=C(C)OC2=O)cc1 (stereo not drawn) | 8 | 70* | 73* | 66487* | 154* | -1
COc1ccc(C(=O)NCC2(c3ccccc3)CCOCC2)cc1[N+](=O)[O-] | 3 | 0 | 0 | 2436 | -4 | 1
COC(=O)[C@@]1(Cc2ccc(F)cc2)[C@H]2c3cc(C(=O)N(C)C)n(CCO)c3C[C@H]2CN1C(=O)c1ccccc1 | . | 0 | -2 | 5567 | -5 | .
C/C(=N\Nc1ccc(Cl)c(C(=O)O)c1)c1ccc(N2CCOCC2)cc1 | 31* | -1 | -5 | 4452 | -2 | -3
CCc1c(C)c2cc(Cl)c(O)c(CN(CC)CC)c2oc1=O | 13 | 1 | -1 | 9892 | 5 | +
O=C(CC(C(=O)N1CCc2ccccc21)n1ccnc1)NCC1CCCO1 (stereo not drawn) | 1 | 4 | 0 | 22602* | 2 | 2
CCCN1CCN(C(=O)Nc2ccc(C(=O)OCC)cc2)CC1 | 12 | 0 | -2 | 20252* | -1 | 1
CC(C)CNS(=O)(=O)c1ccc(CCC(=O)O)cc1 | 3 | -1 | -2 | 2601 | -13 | 1
Cc1cc(Cl)ccc1Oc1nc(-c2ccc(F)cc2)ccc1C#N | 12 | ? | -1 | 22004* | 0 | 1
CCOCC(O)CS(=O)(=O)c1ccccn1 (stereo not drawn) | 1 | ? | 0 | 23197* | 2 | -3
C/C(=N\NC(=O)c1cccc(C)c1)c1ccc(N2CCOCC2)cc1 | 34* | 0 | -4 | 3601 | -9 | 4
CCS(=O)(=O)Nc1cc2c3c(c1)CCN3C(=O)CC2 | -2 | -6 | 1 | 7555 | -15 | -1
CCc1ccccc1N=Cc1c(C)c(C#N)c2[nH]c3ccccc3n2c1=O | 15 | 0 | 2 | 5220 | -4 | 6
CC(C)N=c1cc2n(-c3ccc(Cl)cc3)c3ccccc3nc-2cc1Nc1ccc(Cl)cc1 | -7 | -2 | -99 | 3933 | -167 | -3
C=C(C)C(O)COc1c2occc2c(OC)c2ccc(=O)oc12 (stereo not drawn) | 8 | -1 | -7 | 5643 | -4 | 2
COc1ccc(-c2nc3nc(C)c(Cc4ccccc4)c(=O)n3[nH]2)cc1 | 1 | 0 | -1 | 22311* | 0 | 8
CN(C)c1oc(/C=C/c2ccccc2)nc1C#N | 24 | 0 | -1 | 2492 | 0 | .
COc1ccc(N(CC(=O)NCC2CCCO2)S(=O)(=O)c2c(C)noc2C)cc1 (stereo not drawn) | 10 | ? | -2 | 23408* | -6 | -4
Cn1c(COc2ccccc2)nnc1SCC(=O)Nc1ccc2c(c1)OCO2 | 0 | 0 | 0 | 10530 | 0 | 0
COc1cc(S(=O)(=O)NCc2cccnc2)ccc1F | -4 | 1 | -4 | 21999* | 0 | -2
CNC(=O)COC(=O)c1nc(-n2nc(C)cc2C)ccc1Cl | 2 | -1 | 0 | 24164* | -3 | 6
COc1cc(C2=NOC(C(=O)N3CCN(c4ccc(F)cc4)CC3)C2)cc(OC)c1OC (stereo not drawn) | 4 | -3 | -3 | 17355* | -2 | 1
SMILES | GDH-TPI inh | BoNT-A LC inh2 | Anthrax LF prot | Bead autofluor | BoNT-F LC inh | FBA Mtb inh
O=C(Nc1cccnc1)c1noc2c1CCCC2 | 1 | -11 | -6 | 26961* | -14 | 3
Cc1ccc(N/C=C(\C#N)c2ccc(OCCCF)cc2)cc1 | 41* | 0 | -5 | 3937 | -32 | 1
COC(=O)CNC(=O)CSc1nc2sccc2c(=O)n1-c1ccccc1 | -4 | -1 | -1 | 6456 | -2 | 2
C[N+](C)(C)c1ccc(/C=N/Nc2nc(Cl)c(C#N)c(Cl)c2Cl)cc1 | 38* | 3 | -1 | 2831 | 7 | -5
Cc1ccc(OCc2nc(C#N)c(NCc3ccco3)o2)cc1 | 5 | -1 | 0 | 2338 | -10 | 1
O=C(CN1CCc2ccccc2C1)Nc1ccccc1Cl | 14 | -2 | 3 | 3050 | ? | 1
O=c1[nH]c(SCc2ccc(Cl)cc2)nc2ccccc12 | 12 | 0 | 0 | 4074 | -2 | -4
O=C1CSc2ccccc2N1Cc1ccc(F)cc1 | -1 | 6 | -4 | 21142* | 14 | 2
CCN(CC)C(=O)CSCc1cnn(-c2ccccc2)c1-n1cccc1 | 5 | ? | -7 | 22480* | -4 | -2
COC(=O)c1ccccc1NC(=O)CN1CCC(NC(=O)c2ccccc2C)CC1 | 5 | 0 | 1 | 16191* | -4 | -4
O=C(Nc1cccc(-c2cn3cccnc3n2)c1)c1ccc(Br)o1 | 20 | ? | -4 | 22911* | 1 | +
O=C(CSCc1ccc(Cl)cc1)N/N=C/c1ccc(OCC(=O)Nc2ccccc2)cc1 | 10 | -1 | 4 | 3192 | -12 | 7
CCOC(=O)c1sc(NC(=O)CSc2n[nH]c(-c3ccc(Cl)cc3Cl)n2)c(C#N)c1C | 9 | ? | 0 | 23279* | -2 | 0
CC(=O)c1ccc(N2CCN(C(=O)c3nn(C)c4c3CS(=O)(=O)c3ccccc3-4)CC2)cc1 | 41* | 0 | -2 | 5722 | 2 | 2
COc1ccc(NC(=O)c2cc(-c3cc(C)c(C)cc3O)n[nH]2)c(OC)c1 | 12 | 1 | -7 | 3609 | 10 | 1
CCOc1ccc(C)cc1S(=O)(=O)N1CCCCC1 | -3 | ? | 0 | 21517* | 0 | -1
O=C(COc1ccc(Br)cc1)N1CCc2ccccc21 | 3 | ? | 10 | 3225 | ? | 1
COCC(C)OC(=O)c1c(N)n(Cc2ccco2)c2nc3ccccc3nc12 (stereo not drawn) | 12 | 1 | 6 | 4465 | 16 | 130*
CCC(=O)NC(=S)Nc1ccc(NC(=O)c2cccnc2)cc1 | 13 | . | . | . | . | 4
